Rows were chosen to be rich in hits. Some 2.9% of all compounds tested hit in one or more screens of this group.
S1P4 ag – activates the human S1P4 receptor; actives 0.35% (n = 220,000); S1P4-expressing cell line, agonist reporter assay; activation, % at 4.98 µM; AID 1509; O95977; in the data active = activation above about 11%
Target sequence (O95977 whole entry, looked up): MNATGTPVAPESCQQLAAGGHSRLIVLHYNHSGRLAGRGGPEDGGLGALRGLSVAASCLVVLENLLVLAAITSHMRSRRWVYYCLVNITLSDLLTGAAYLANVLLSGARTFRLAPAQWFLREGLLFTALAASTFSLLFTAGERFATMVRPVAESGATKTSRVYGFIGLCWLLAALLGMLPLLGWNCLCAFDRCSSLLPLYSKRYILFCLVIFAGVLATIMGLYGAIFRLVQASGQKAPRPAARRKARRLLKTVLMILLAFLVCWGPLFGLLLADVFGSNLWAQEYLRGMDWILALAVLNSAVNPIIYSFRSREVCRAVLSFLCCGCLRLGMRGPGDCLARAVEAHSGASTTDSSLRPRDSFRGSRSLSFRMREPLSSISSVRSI
HSF-1 act – increases HSF-1 driven luciferase reporter signal; actives 1.7% (n = 300,000); AID 504408; activation, % at 9 µM; NIH3T3-HGL HSF-1 luciferase reporter, MG132, 8 h; 100% = twice DMSO control signal;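 active = mean replicate activation of at least 50% with a set share of replicates each reaching 50%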
S1P3 antagonist – S1P3 (human) receptor antagonism. Q99500. CHO S1P3 NFAT-BLA reporter, FRET fluorescence, antagonist mode. inhibition, % at 4.98 µM. actives 0.27% (n = 170,000). AID 485;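 active = inhibition above the plate cutoff, the mean inhibition of test wells on that plate plus 3 SD, cut at about 28% in these data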;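 also: cells challenged with S1P at its EC80 of 0.8 µM; blue over green emission ratio from cleaved BLA substrate after 4 h stimulation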
Hsp70 activator – switches on Hsp70 transcription. HeLa Hsp70 promoter luciferase reporter, luminescence; scaled: vehicle 0, proteasome-inhibitor control 100%. activation, % at 10 µM. actives 0.04% (n = 200,000). AID 1203;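 active = activation above the mean across all tested compounds plus 3 SD, cutoff set per campaign, cut at about 5.5% in these data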
S1P4 antagonist – antagonists of human S1P4 receptor; O95977; S1P4-expressing cells, antagonist mode, reporter read-out; inhibition, % at 4.98 µM; actives 0.26% (n = 220,000); in the data active = inhibition above about 29%
HSF1 inhib – HSF1 inhibition. NIH3T3-HGL HSE-luciferase, MG132-induced, luminescence 8 h; stronger effect = lower value. activity change, negative = inhibition, % at 7.5 µM (by protocol). actives 0.77% (n = 300,000);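 active = more than half of replicate wells show activity change below -50%, luminescence cut by over half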;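 also: luciferase reports HSF-1 transcriptional activity via heat shock element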
Large screens that a line does not name were inactive.

CC(C)(C)OC(=O)N1CCN(C(=O)c2[nH]cnc2C(=O)NCC(=O)OCc2ccccc2)CC1	HSF1 inhib -87.9 (no result: S1P4 ag, S1P3 antagonist, Hsp70 activator, S1P4 antagonist)
Cc1ccc(C(=O)Nc2ccnc(-c3cccnc3)n2)cc1	none
COc1ccccc1C(=O)N/C(=C\c1cn(S(=O)(=O)N(C)C)c2ccccc12)C(=O)NCCN1CCOCC1	HSF1 inhib -80 (no result: S1P4 ag, S1P3 antagonist, Hsp70 activator, S1P4 antagonist)
Cc1cc(C)n2nc(/C(C#N)=C/c3ccccn3)c(C#N)c2n1	HSF-1 act 99
O=C(Nc1ccc(OCC(F)(F)C(F)F)c(C(F)(F)F)c1)c1ccccc1O	HSF-1 act 66.4 (no result: S1P3 antagonist)
O=C(Oc1cccc2cccnc12)c1ccc2c(c1)OCCO2	S1P3 antagonist 61
COc1cc(C)ccc1OCc1cc(C(=O)N(Cc2nccn2C)C(C)C)no1	HSF-1 act 57.9 (no result: S1P4 ag, S1P3 antagonist, Hsp70 activator, S1P4 antagonist)
Cc1cc(C)n(CC(O)COc2ccc(Cl)cc2Cl)n1 (stereo not given)	HSF-1 act 64 (no result: S1P4 ag, S1P3 antagonist, Hsp70 activator, S1P4 antagonist)
COn1c(-c2ccc(Cl)cc2)nc2ccc(Cl)cc21	HSF-1 act 111 (no result: S1P3 antagonist)
Cc1ccc2cc3cc(C(=O)NCc4ccco4)oc3nc2c1	HSF-1 act 64
COc1ccc(C(=O)NNC(=S)NC(=O)c2ccc(OC)cc2)cc1	none (no result: S1P4 ag, S1P3 antagonist, Hsp70 activator, S1P4 antagonist)
CC1CCCN(c2ncnc3c2cnn3-c2ccccc2)C1 (stereo not given)	HSF1 inhib -61 (no result: S1P4 ag, Hsp70 activator, S1P4 antagonist)
CCN(CC)S(=O)(=O)c1ccc(C(=O)NC(C)(C)C)cc1	none
COc1ccc([N+](=O)[O-])cc1C(=O)NCCOc1ccc(Cl)cc1	none (no result: S1P4 ag, S1P3 antagonist, Hsp70 activator, S1P4 antagonist)
COc1ccc(C2=Nn3c(nnc3-c3ccccc3OC)SC2)cc1OC	S1P3 antagonist 54
N#C/C(=C\c1ccccn1)c1ccccn1	HSF1 inhib -60 (no result: S1P4 ag, S1P3 antagonist, Hsp70 activator, S1P4 antagonist)
CC(C)(C)c1ccc(/C=C(\c2nc3ccccc3[nH]2)S(=O)(=O)c2ccccc2)cc1	HSF-1 act 57 (no result: S1P4 ag, S1P3 antagonist, Hsp70 activator, S1P4 antagonist)
Cc1ccsc1/C=N/n1c(C2CCCCC2)n[nH]c1=S	none
COc1ccc(NC(=O)c2cccc([N+](=O)[O-])c2)cc1	none
CCC(c1nnnn1CCc1ccccc1)N(Cc1ccco1)Cc1cc2cccc(C)c2[nH]c1=O (stereo not given)	HSF-1 act 89.9
Cc1nc(C)c(-c2csc(Nc3ncccc3C)n2)s1	HSF-1 act 61 (no result: S1P4 ag, S1P3 antagonist, Hsp70 activator, S1P4 antagonist)
CC(=O)Oc1cccc(C(=O)Nc2ccc(NC(=O)c3cccs3)cc2)c1	none (no result: S1P4 ag, S1P3 antagonist, Hsp70 activator, S1P4 antagonist)
O=C(NCCSc1ccc(Br)cc1)c1ccc2nc[nH]c2c1	none (no result: S1P4 ag, S1P3 antagonist, Hsp70 activator, S1P4 antagonist)
CC(/C=N/NC(=O)c1sc(N)nc1C)=C\c1ccccc1	HSF-1 act 75
CCOC(=O)c1nnn(CC(=O)N2N=C(c3ccc(Cl)cc3)CC2c2ccccc2)c1C(=O)OCC (stereo not given)	HSF-1 act 52 (no result: S1P3 antagonist)
COc1ccc(/C=C(\NC(=O)c2ccc(C)cc2)C(=O)NCCCn2ccnc2)cc1OC	none (no result: S1P4 ag, S1P3 antagonist, Hsp70 activator, S1P4 antagonist)
Cc1ccccc1CSc1nnc(-c2cnccn2)n1C	none (no result: Hsp70 activator)
O=C(N=C1c2ccccc2CN1c1ccc(F)c(Cl)c1)c1cccnc1Cl	HSF-1 act 68.5
S=C(Nc1ccc2nsnc2c1)N1CCCC1	HSF-1 act 75
O=C(/C=C/c1cccnc1)c1cc(F)ccc1O	none (no result: Hsp70 activator)
COc1ccc2[nH]c(C(=O)Nc3cccc(C)n3)cc2c1	HSF-1 act 61 (no result: Hsp70 activator)
CCOC(=O)C(C(=O)OCC)c1cc(Br)c2noc3c2c1C(=O)c1ccccc1-3	HSF-1 act 52 (no result: S1P3 antagonist)
CCCC1(CCC)NC(=O)N(CC(=O)c2cc(C)n(-c3ccc4c(c3)OCO4)c2C)C1=O	none
CN(c1ccccc1)S(=O)(=O)c1nnc(NC(=O)COc2ccccc2F)s1	HSF1 inhib -72.1 (no result: S1P4 ag, S1P3 antagonist, Hsp70 activator, S1P4 antagonist)
CC(=O)Nc1ccc(NC(=O)c2ccc(Cn3cc(Cl)cn3)cc2)cc1	none (no result: HSF-1 act, HSF1 inhib)
O=C(NC(=S)Nc1cccc2cccnc12)c1cccs1	HSF-1 act 155.8
COc1cc(NC(=O)CC(C)C)ccc1NC(=O)c1ccco1	HSF-1 act 53.6
C=CCn1c2ccccc2c2nnc(SCC(=O)OCN3C(=O)c4ccccc4C3=O)nc21	none (no result: S1P3 antagonist)
COc1ccc(-c2nsc3c(N4CCN(S(=O)(=O)c5ccccc5)CC4)ncnc23)cc1	none (no result: S1P4 ag, HSF-1 act, Hsp70 activator, S1P4 antagonist, HSF1 inhib)
COc1ccc(C(CNC(=O)COc2cc(C)c(Cl)c(C)c2)N2CCCCC2)cc1 (stereo not given)	none (no result: S1P4 ag, S1P3 antagonist, Hsp70 activator, S1P4 antagonist)
[O-]/[N+](=C\c1ccncc1)c1ccc(Br)cc1	HSF-1 act 117.0
COc1ccc(-c2cc(C(=O)Nc3ccccc3)on2)cc1	none
CC(NC(=O)C(=O)N1CCOCC1)C(c1cccs1)N1CCN(c2ccccc2F)CC1 (stereo not given)	none (no result: S1P4 ag, S1P3 antagonist, Hsp70 activator, S1P4 antagonist)

Source: PubChem BioAssay
